This passage reports Potency results from PubChem BioAssay AID652180 (National Center for Advancing Translational Sciences (NCATS), 2013).

Results filed as inconclusive are left out. Entries that show only a call come without a potency. Calls of active or inactive are those of the source. The call rests on the fitted dose curve; in most records, active means well fitted inhibition curve with a large enough effect; inconclusive means small, poorly fitted or top-dose-only effect; inactive means no such curve, though single readings can be large or run the other way.

This assay in a line: qHTS Assay for Lipid Storage Modulators: 3T3L1 Assay against Probe and Analogs. The conditions noted are these: 3T3-L1 lipid droplets, BODIPY imaging, oleic acid, 18-24 h; series mostly up to 46.1 µM. The method, boiled down:
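Lipid droplet number and size, plus cell count, were measured by imaging BODIPY- and Hoechst-stained 3T3L1 cells. Compounds (0.46% DMSO final) were co-incubated for 18-24 h with oleic acid, added at 400 uM, to induce droplets. Triacsin C served as control.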
Consider `Cc1ccc(NC(=O)c2ccc(CN3CCN(C)CC3)cc2)cc1Nc1nc(-c2cccnc2)cs1`, for which the Potency result is “inactive”.

On to `COc1nc(-c2ccc3c(c2)OCO3)n(-c2ccc(NC(=O)CSc3ccccc3)cc2)n1`, for which the Potency entry is “inactive”.

Consider `CCOc1ccc(CCNC(=O)c2cc3sccc3n2C)cc1OCC`, for which the Potency result is “inactive”.

In the case of `O=C(NC1CCCc2c1cnn2-c1ccc(F)cc1F)c1ccc(C2(C(F)(F)F)N=N2)cc1` (centres undefined), the Potency result was “inactive”.

For the compound `O=C(NCCc1ccc2c(c1)OCO2)c1cc2sccc2[nH]1`, the Potency result is “inactive”.

As for `CCOc1ccc(CCNC(=O)c2cc3sccc3n2Cc2ccccn2)cc1OCC`, the Potency was 0.0235 µM (active).

In the case of `O=C(NC1CCCc2c1cnn2-c1cccc(O)c1)c1ccccn1` (centres undefined), the Potency result is “inactive”.

As for `CCOc1ccc(CCNC(=O)c2ccccn2)cc1OCC`, the Potency result was “inactive”.

As for `Cc1cc2c(cc1C1(c3ccc(C(=O)O)cc3)CC1)C(C)(C)CCC2(C)C`, the Potency entry was “inactive”.

In the case of `CCOc1ccc(CCNC(=O)c2cc3ccccc3n2Cc2ccc(Cl)c(F)c2)cc1OCC`, the Potency was 0.0187 µM (active).

With `O=C(O)c1cccc(-c2noc(-c3ccccc3F)n2)c1`, the Potency was 2.64 µM (active).

Take `CCOC(=O)C1CCN(C(=O)C(C)(C)NC(=O)Nc2cccc(C(=O)OC)c2)CC1`: the Potency result was “inactive”.

Consider `O=C(NC1CCCc2c1cnn2-c1ccc(F)cc1F)C1CCCCC1` (centres undefined), for which the Potency result is “inactive”.

With `O=C(NC1CCCc2c1cnn2-c1ccc(F)cc1F)c1cnccn1` (centres undefined), the Potency result is “inactive”.

Turning to `CCOC(=O)C1CCN(C(=O)C(C)(C)NC(=O)Nc2ccc(F)c(F)c2)CC1`, the Potency entry was “inactive”.

For `O=C(O)CCc1ccc(NCc2cccc(Oc3ccccc3)c2)cc1`, the Potency entry is “inactive”.

Consider `CC1=C(C(=O)NC2CCCc3c2cnn3-c2ccc(F)cc2F)OCCO1` (centres undefined), for which the Potency result was “inactive”.

For `O=C(NC1CCCc2c1cnn2-c1ccc(F)cc1F)c1ccccc1` (centres undefined), the Potency entry is “inactive”.

Take `O=C(NC1CCCc2c1cnn2-c1ccc(F)cc1F)c1ccn[nH]1` (centres undefined): the Potency entry is “inactive”.

Regarding `CCOc1ccc(CCNC(=O)c2cc3sccc3n2CC=C(C)C)cc1OCC`, the Potency was 0.833 µM (active).

For the compound `CCOc1cc(CCNC(=O)c2cc3sccc3n2Cc2ccccc2)cc(F)c1OCC`, the Potency was 0.0526 µM (active).

With `CCOC(=O)C1CCN(C(=O)C2(NC(=O)Nc3ccccc3Cl)CC2)CC1`, the Potency result was “inactive”.

For `O=C(NC1CCCc2c1cnn2-c1ccc(F)cc1F)c1cccs1` (centres undefined), the Potency entry was “inactive”.

On to `CCOC(=O)C1CCN(C(=O)C(C)(C)NC(=O)Nc2cccc(-c3csc(C)n3)c2)CC1`, for which the Potency result is “inactive”.

Regarding `CC(C)(C)OC(=O)NCCOCCOCCOc1cccc(-n2ncc3c2CCCC3NC(=O)c2ccccn2)c1` (centres undefined), the Potency result was “inactive”.

As for `O=C(NC1CCCc2c1cnn2-c1ccc(F)cc1F)c1cnon1` (centres undefined), the Potency entry was “inactive”.

`Cc1cn(-c2cc(NC(=O)c3ccc(C)c(Nc4nccc(-c5cccnc5)n4)c3)cc(C(F)(F)F)c2)cn1`: the Potency entry is “inactive”.

For `CCOc1ccc(CCNC(=O)c2cc3sccc3n2CCN2CCN(C)CC2)cc1OCC`, the Potency is 1.32 µM (active).

Regarding `O=C(Nc1cccc2c1cnn2-c1ccc(F)cc1)c1ccccn1`, the Potency entry is “inactive”.
